# Assay outcomes as filed in PubChem.
# In the library only some 3.4% were active in any assay of this set; here they are far more common.
# Shn3 3UTR inh: Schnurri-3 reporter inhibition in Clone20 osteoblasts. inhibition, % at 12.5 µM. AID 588674. actives 0.52% (n = 360,000). Clone20 osteoblast Shn3 3'UTR firefly luciferase, 24 h;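 active = mean inhibition of at least 75% with every replicate also reaching 75%; inconclusive = mean inhibition at least 75% but some replicate below; inactive = mean inhibition below 75%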
# TRPM1 prom inh: MITF TRPM1 promoter inhibition in SK-MEL-5 cells; SK-MEL-5 TRPM1 promoter luciferase, 24 h; AID 488899; inhibition, % at 12.5 µM; actives 0.83% (n = 330,000);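 active = mean inhibition across replicates of 60% or more, whatever share of single replicates reaches that level; inconclusive = some that reach 60%, reason not given; inactive = mean inhibition across replicates below 60%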
# EBV LMP1 NFkB: inhibitors of Epstein-Barr LMP1-induced NF-kappaB reporter. LMP1-induced NF-kappaB luciferase reporter cells, luminescence. inhibition, % at 12.5 µM. actives 0.69% (n = 350,000). AID 504558; in the data active = inhibition above about 41%; inconclusive = no clear call, values can overlap the other calls
# TWEAK-Fn14 inh: blocks TWEAK-Fn14 interaction in a reporter cell assay | TWEAK-stimulated Fn14 reporter cells, luciferase luminescence, 8 h | inhibition, % at 10 µM | actives 2% (n = 360,000); in the data active = inhibition above about 50%
# HIF-2a block: blocks HIF-2a reporter activity | 786-0 RCC cells HIF-2a reporter, luciferase luminescence, overnight | inhibition, % at 18.8 µM | actives 0.72% (n = 360,000) | AID 624352;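 active = inhibition of the luminescence signal of 40% or more relative to plate controls, in a single-dose primary screen at 18.75 µM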
# TROY NFkB inh: inhibitors of TROY-dependent NF-kB signaling; Q293 LMP1-TROYcd NF-kB luciferase reporter, 4 h; inhibition, % at 10 µM; actives 0.98% (n = 360,000);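 active = compounds whose plate-normalised and pattern-corrected inhibition of the luciferase reporter signal at the single screening dose is 50% or more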
# Mdm2 MdmX conf: confirmation of inhibitors of human Mdm2/MdmX interaction, set 2 | shares compounds with HIF-2a block | SaOS-2 split-luciferase Mdm2/MdmX complementation, luminescence | AID 504601 | inhibition, % at 8 µM | actives 99% (n = 740);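 active = mean inhibition of the luminescence signal across two replicates at or above 26 percent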
# HIF-2a conf: HIF-2a inhibition, single concentration confirmation; shares compounds with HIF-2a block; 786-0 RCC cells, HIF-2a luciferase reporter luminescence, overnight; inhibition, % at 18.8 µM; actives 56% (n = 1,800); AID 651580;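 active = mean inhibition across four replicates of at least 40 percent at the single tested concentration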
# HIF-1a counter: inhibits HIF-1a reporter, a counter-screen for HIF-2a inhibitors. inhibition, % at 18.8 µM. MiaPaCa-2 HIF-1a luciferase reporter, desferoxamine, overnight. AID 651589. shares compounds with HIF-2a block. actives 72% (n = 1,800);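 active = mean inhibition of the reporter signal across four replicates at the single tested dose of 50% or more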
# A number is an active result; i = inactive; ? = inconclusive; nt = no result given.
SMILES,Shn3 3UTR inh,TRPM1 prom inh,EBV LMP1 NFkB,TWEAK-Fn14 inh,HIF-2a block,TROY NFkB inh,HIF-2a conf,HIF-1a counter,others
Cc1nc(NC(=O)c2ccccc2)sc1-c1cc(C(=O)NCCO)nn1Cc1ccccc1,nt,nt,nt,nt,i,nt,nt,nt,
Cc1ccc2nc(NC(=O)c3ccco3)sc2c1,i,i,52.7,97.8,47.9,61.9,71.0,67.8,
COc1ccc(C=C(C(C)=O)C(=O)c2ccccc2)cc1,i,nt,nt,i,i,i,nt,nt,
CC(=O)OCC1OC(n2c(S)c(C#N)c(-c3ccccc3)c(C#N)c2=O)C(OC(C)=O)C(OC(C)=O)C1OC(C)=O (stereo not drawn),i,i,i,i,i,i,nt,nt,
COc1ccc(CCNC(=O)C(=O)NCC2OCCN2S(=O)(=O)c2cc(F)ccc2F)cc1 (stereo not drawn),i,nt,i,i,i,i,nt,nt,
COc1ccc(C2c3c(ncn(CCCO)c3=N)Oc3ccc4ccccc4c32)cc1 (stereo not drawn),i,i,i,i,i,i,nt,nt,
CCCc1nc([N+](=O)[O-])c(S(=O)(=O)c2ccccc2)n1CC(C)C,91,i,i,83,45,i,i,i,
COc1ccc(NC(=O)COC(=O)c2ccc(OC)c(S(=O)(=O)N3CCCC3)c2)cc1OC,i,i,i,i,i,i,nt,nt,
CCCOc1ccc(/C(O)=C2\C(=O)C(=O)N(c3ccccn3)C2c2ccccc2F)cc1C (stereo not drawn),i,i,i,i,i,i,nt,nt,
COC(=O)c1ccc2nc(-c3ccc(C)cc3)c(CC3CCCCC3)n2c1,i,nt,nt,i,i,i,nt,nt,
O=C(O)c1cccc(-c2nnn(Cc3ccccc3Cl)n2)c1,i,i,i,i,65,i,63,i,
Cc1ccc(OCCn2cc(C(=S)N3CCCC3)c3ccccc32)cc1C,i,i,?,i,i,i,nt,nt,Mdm2 MdmX conf=99.7
CCCCCCCNC(=O)C1(CC2CC(c3cccc(Br)c3)=NO2)CCNCC1 (stereo not drawn),91,99,i,i,i,i,nt,nt,Mdm2 MdmX conf=103
CC(C)(C)c1ccc(C(=O)Nc2ccc(CC(=O)O)cc2)o1,i,73.3,72.4,87.7,82.7,55.1,95.9,78.8,
C[n+]1cn(CC(O)COCc2ccccc2)c2ccccc21 (stereo not drawn),i,i,i,i,i,i,nt,nt,
CC(=O)c1ccc(NC(=O)c2ccc3snnc3c2)cc1,i,i,i,i,i,i,nt,nt,
COc1ccc(CCNC(=O)c2cc3c(=O)n4cccc(C)c4nc3n(Cc3ccco3)c2=N)cc1OC,i,i,i,86.5,60.0,i,i,i,Mdm2 MdmX conf=i
CCc1ccc2oc(=O)cc(CN3CCOCC3)c2c1,i,i,i,i,46.0,i,i,i,
COc1ccc(OC)c(NC(=O)CN(Cc2ccc(F)cc2)C2CCCCC2)c1,i,i,i,i,i,i,nt,nt,
CNC[C@H](CC1CCCCC1)NC[C@H](Cc1ccccc1)NCCC12CC3CC(CC(C3)C1)C2,98,i,i,i,96,i,i,104,Mdm2 MdmX conf=103
CCc1ccc(S(=O)(=O)ON2C(=O)c3ccccc3C2=O)cc1,i,i,i,i,46,i,51,i,
[2H]C(CCOS(N)(=O)=O)c1ccc(C(C)(C)C)cc1 (stereo not drawn),i,83,i,i,57,i,63,i,
CCN(CC)CCNC(=O)c1cc2c(-c3ccc(Cl)cc3)nn(C)c2s1,i,62.2,i,i,58.5,i,i,88.5,
CC(=O)c1ccc(NC(=O)c2cnn3ccccc23)cc1,i,nt,i,71,75,i,86,i,
N=c1c2c(-c3ccccc3)c(-c3ccccc3)n(Cc3ccco3)c2ncn1CCCN1CCOCC1,i,i,i,i,i,i,nt,nt,Mdm2 MdmX conf=102.0
